From PubChem BioAssay come the findings set out here.

Calls of active or inactive are those of the source.

Assay [1] relates to Plasmodium falciparum Sir2 (PF13_0152, Sir2A). Put plainly: Plasmodium falciparum Sir2A binding compounds – biochemical, small-molecule microarray, 635 nm fluorescence, primary screen (AID 1098).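 Further: score merges spot fluorescence intensity with its signal-to-noise ratio.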 The following applies: fluorescence 635 nm, higher = more signal.
Assay [2] is described as follows: probe aDKK1 binding to arrayed compounds – biochemical, biotinylated probe, 635/667 nm fluorescence, primary screen (AID 1099).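 Further: score merges 667nm spot fluorescence with signal to noise across triplicate slides; reference of the scale not given here.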 The following applies: small-molecule microarray, higher = more signal.
Assay [3] in a line: probe aCHRDL2 binding to arrayed compounds – biochemical, biotinylated probe, 635/667 nm fluorescence, primary screen (AID 1100). As to conditions: small-molecule microarray, higher = more signal.
Assay [4] is described as follows: change in splice reporter luminescence, either direction, cell-based, HEK293, spliceosome inhibition project, primary screen (AID 1101).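 Further: HEK293 cells carrying a splicing-competent luciferase reporter gene; test concentration not given here.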 As to conditions: HEK293 splicing luciferase reporter, 24 h, higher = more signal, called active from +8 up or from −8 down. In general terms: A reporter such as luciferase makes a cellular process visible.
The target of assay [5] is Fibroblast growth factor 10 (Homo sapiens) (UniProt O15520). Put plainly: compounds binding fibroblast growth factor 10 – biochemical, small-molecule microarray, 635 nm fluorescence, primary screen (AID 1102). As to conditions: FGF10 binding, fluorescence 635 nm, higher = more signal.
Chain of Fibroblast growth factor 10 (Homo sapiens) (O15520 whole entry, looked up): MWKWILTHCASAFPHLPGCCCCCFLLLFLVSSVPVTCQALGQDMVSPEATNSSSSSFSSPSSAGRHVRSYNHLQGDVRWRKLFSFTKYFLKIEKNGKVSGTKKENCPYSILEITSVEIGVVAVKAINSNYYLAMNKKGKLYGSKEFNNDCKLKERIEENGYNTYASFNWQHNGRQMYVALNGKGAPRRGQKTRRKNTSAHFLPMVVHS
Assay [6] relates to glycogen synthase kinase-3 (GSK3A per assay name; protocol says GSK3B). Put plainly: compounds binding glycogen synthase kinase-3 – biochemical, small-molecule microarray, 635 nm fluorescence, GSK3A, primary screen (AID 1103). Further: the record names both GSK3A and GSK3B. The following applies: fluorescence 635 nm, higher = more signal.
The target of assay [7] is Epidermal growth factor receptor (Homo sapiens) (UniProt P00533). The experiment in a line: compounds binding epidermal growth factor receptor – biochemical, small-molecule microarray, 635 nm fluorescence, primary screen (AID 1104).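 Further: score merges 667 nm emission intensity with spot signal to noise over triplicate slides.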 The following applies: EGFR binding, higher = more signal.
Chain of Epidermal growth factor receptor (Homo sapiens) (P00533 whole entry, looked up): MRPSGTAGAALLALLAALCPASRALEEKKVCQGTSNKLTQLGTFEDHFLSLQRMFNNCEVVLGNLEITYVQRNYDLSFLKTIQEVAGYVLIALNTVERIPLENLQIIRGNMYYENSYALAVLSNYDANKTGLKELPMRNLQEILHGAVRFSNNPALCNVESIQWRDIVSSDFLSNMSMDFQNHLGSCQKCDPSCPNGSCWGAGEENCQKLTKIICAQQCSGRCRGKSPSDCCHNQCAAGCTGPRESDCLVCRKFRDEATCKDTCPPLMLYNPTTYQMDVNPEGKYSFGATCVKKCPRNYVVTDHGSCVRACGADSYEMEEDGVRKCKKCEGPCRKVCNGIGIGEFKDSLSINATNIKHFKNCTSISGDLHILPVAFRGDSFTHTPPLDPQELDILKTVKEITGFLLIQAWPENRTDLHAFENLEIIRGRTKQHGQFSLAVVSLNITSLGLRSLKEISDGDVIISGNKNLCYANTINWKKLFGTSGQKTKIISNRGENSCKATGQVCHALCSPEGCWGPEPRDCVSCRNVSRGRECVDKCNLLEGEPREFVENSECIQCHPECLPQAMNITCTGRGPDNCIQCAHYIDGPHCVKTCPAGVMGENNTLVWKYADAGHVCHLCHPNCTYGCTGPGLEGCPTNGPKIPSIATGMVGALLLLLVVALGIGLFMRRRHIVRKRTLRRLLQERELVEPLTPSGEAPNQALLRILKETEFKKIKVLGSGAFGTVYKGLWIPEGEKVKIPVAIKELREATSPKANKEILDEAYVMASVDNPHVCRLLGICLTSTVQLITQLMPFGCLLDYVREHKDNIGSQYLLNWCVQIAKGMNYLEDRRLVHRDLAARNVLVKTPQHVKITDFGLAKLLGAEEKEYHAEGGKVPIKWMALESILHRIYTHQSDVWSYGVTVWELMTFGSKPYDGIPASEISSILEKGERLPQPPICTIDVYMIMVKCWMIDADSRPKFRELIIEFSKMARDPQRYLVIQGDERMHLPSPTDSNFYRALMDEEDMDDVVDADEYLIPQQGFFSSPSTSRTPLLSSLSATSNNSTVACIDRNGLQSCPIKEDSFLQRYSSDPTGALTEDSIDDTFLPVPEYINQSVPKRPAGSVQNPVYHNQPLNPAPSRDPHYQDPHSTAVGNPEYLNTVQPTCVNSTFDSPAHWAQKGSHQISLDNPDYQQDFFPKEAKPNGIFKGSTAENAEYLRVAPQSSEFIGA
Assay [8] concerns the target Follistatin-related protein 3 (Homo sapiens) (UniProt O95633). Put plainly: compounds binding follistatin-related protein 3 – biochemical, small-molecule microarray, 635 nm fluorescence, primary screen (AID 1105).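 Further: score merges emission near 667 nm and signal to noise per printed spot across three slides.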 As to conditions: FSTL3 binding, higher = more signal.
The target of assay [9] is Dickkopf-related protein 1 (Homo sapiens) (UniProt O94907). The experiment in a line: small molecules binding DKK1 protein – biochemical, small-molecule microarray, 635 nm fluorescence scan, primary screen (AID 1106).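 Further: score merges emission near 667 nm with signal to noise over three replicate slides.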 The following applies: higher = more signal.
Chain of Dickkopf-related protein 1 (Homo sapiens) (O94907 whole entry, looked up): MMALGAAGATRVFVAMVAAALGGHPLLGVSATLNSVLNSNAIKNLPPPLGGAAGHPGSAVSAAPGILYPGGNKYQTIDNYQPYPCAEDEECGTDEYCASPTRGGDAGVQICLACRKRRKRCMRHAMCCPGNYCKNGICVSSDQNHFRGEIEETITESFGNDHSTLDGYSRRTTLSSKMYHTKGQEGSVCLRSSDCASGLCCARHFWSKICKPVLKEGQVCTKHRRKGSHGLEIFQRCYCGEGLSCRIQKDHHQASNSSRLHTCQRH
Assay [10] relates to Inhibin beta A chain (activin A). The experiment in a line: small molecules binding activin A – biochemical, small-molecule microarray, 635 nm fluorescence scan, primary screen (AID 1107).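 Further: mouse activin A protein probed at 4.33 µg/mL on printed slides; score merges bound-protein fluorescence near 667 nm with spot signal-to-noise.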 As to conditions: INHBA, higher = more signal.

Chain of Follistatin-related protein 3 (Homo sapiens) (O95633 whole entry, looked up): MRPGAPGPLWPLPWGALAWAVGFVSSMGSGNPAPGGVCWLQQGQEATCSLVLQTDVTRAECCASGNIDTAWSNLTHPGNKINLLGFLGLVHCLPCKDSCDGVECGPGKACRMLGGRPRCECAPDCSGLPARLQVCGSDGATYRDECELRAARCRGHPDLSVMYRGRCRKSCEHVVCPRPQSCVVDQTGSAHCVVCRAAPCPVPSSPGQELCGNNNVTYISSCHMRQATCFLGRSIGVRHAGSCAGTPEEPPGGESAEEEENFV

On to `[N-]=[N+]=NCc1ccccc1C[C@]1(C(=O)NCCN2CCOCC2)COC(c2ccc(OCCCO)cc2)=N1`, for which the composite z-score in assay [1] was 1.49; in assay [2], 0.297; in assay [3], 0.853; in assay [5] it was 0.396; in assay [6] it was 0.966; in assay [7] it was -0.553. The composite z-score is 0.101 in [8], -0.36 in assay [9] and 0.978 in assay [10]. Further, in assay [4], the z-score is -0.995 (inactive).

On to `Cc1ccc(-c2cccc(=O)o2)cc1`, for which the composite z-score in assay [1] is -0.466; in assay [2], 0.0694; in [3], -0.0115; in assay [5] it was -0.1; in assay [6] it was -0.39; in [7], 0.115. For the same molecule, the composite z-score in assay [8] turned out to be 0.483; in assay [9], 0.184; in assay [10], 1.35. The z-score in assay [4] was 0.613 (inactive).

`COc1ccc(C(=O)Nc2ccc(CN3C(=O)[C@@]4(O[C@@H](CC(=O)N5Cc6ccccc6C[C@H]5CO)[C@H]([Si](C)(C)c5ccc(OC)cc5)[C@H]4C)c4ccccc43)cc2)cc1`: the composite z-score in assay [1] is 1.33; in assay [2] it was -0.351; in assay [3], -0.342; in [5] it was 1.01; in [6], 0.81; in assay [7] it was 1.05. The composite z-score in [8] was 1.19; in assay [9], 0.628; in [10], 0.673. The z-score in assay [4] is -1.29 (inactive).

As for `O=C1O[C@H](c2ccccc2)[C@H](c2ccccc2)N2[C@H]1[C@@H](C(=O)N1CCN(c3ncccn3)CC1)[C@]1(C(=O)Nc3ccc(C#CCCO)cc31)[C@H]2c1ccc(OCCO)cc1`, the composite z-score in assay [1] came out at 1.66; in assay [2], 0.115; in [3], 0.536; in assay [5] it was 1.11; in assay [6], 1.28; in [7], 1.12. The composite z-score is 1.48 in assay [8], 0.949 in assay [9] and 0.463 in assay [10]. Also, the z-score in assay [4] was -0.0244 (inactive).

Consider `COCCCNC(=O)[C@@]1(Cc2ccccc2I)c2ccccc2C(=O)N(Cc2ccccc2Cl)[C@H]1c1ccc(CO)cc1`, for which the composite z-score was 0.506 in [1]; 0.0418 in assay [2]; -0.261 in assay [3]; -0.0568 in [5]; 0.575 in assay [6]; -0.0316 in assay [7]. The figures for the composite z-score in assay [8], in assay [9] and in assay [10] were 0.3, 0.186 and 0.712, respectively. The z-score in [4] is -0.964 (inactive).

Consider `COC(=O)[C@@]1(Cc2ccccc2N=[N+]=[N-])N=C(c2ccc(OCCCO)cc2)O[C@H]1c1ccccc1`, for which the composite z-score in [1] is 1.34; in [2] it was 0.0665; in [3] it was 0.87; in [5] it was 0.818; in [6] it was -0.253; in assay [7] it was -0.285. Moreover, the composite z-score was 0.666 in [8], -0.385 in assay [9] and 0.575 in assay [10]. In [4], the z-score is 2.25 (inactive).

For `COCCCNC(=O)[C@@]1(Cc2ccccc2N=[N+]=[N-])N=C(c2ccc(OCCCO)cc2)O[C@H]1c1ccccc1CN=[N+]=[N-]`, the composite z-score in [1] stood at 0.953; in [2] it was 1.19; in assay [3], 1.18; in assay [5] it was 1.43; in [6], 1.21; in [7], 0.0402. Further, the composite z-score in [8] was 0.511; in [9], -0.338; in assay [10] it was 1.21. Besides, the z-score in [4] was -0.456 (inactive).

For `C[C@]12C(=O)N(CCCCCO)[C@@H]3C(=O)N(c4ccc(Cl)cc4)CC=CC31O[C@@H]1/C=C\CCCOC(=O)C12` (stereo not given in full), the composite z-score is 0.677 in [1]; -0.131 in [2]; 0.557 in assay [3]; -1.21 in assay [5]; -1.82 in assay [6]; -1.22 in [7]. For the same molecule, the results for the composite z-score in assay [8], in [9] and in assay [10] were -0.934, -1.19 and -0.0839, respectively. In addition, the z-score in [4] is -0.0628 (inactive).

In the case of `COC(=O)C(CC#Cc1ccc2c(c1)[C@]1(C(=O)N2)[C@H](C(=O)N2CCc3cc(OC)c(OC)cc3C2)[C@H]2C(=O)O[C@H](c3ccccc3)[C@H](c3ccccc3)N2[C@@H]1c1ccc(OCCO)cc1)C(=O)OC`, the composite z-score in [1] came to 1.08; in assay [2] it was 0.0138; in assay [3] it was 0.415; in [5] it was 1.39; in assay [6], 1.3; in assay [7] it was 0.732. The values for the composite z-score in [8], in assay [9] and in assay [10] were 0.94, 0.544 and 0.614, respectively. Further, the z-score in assay [4] is -0.291 (inactive).

As to `Cc1cc(C)c(C(O)C2C=CC3C(=O)N(c4ccccc4)C(=O)C3N2Nc2ccccc2)c(C)c1` (stereo not given), the composite z-score in assay [1] came to 1.52; in assay [2], 1.17; in [3] it was 0.849; in [5] it was 0.964; in assay [6], 1.2; in assay [7] it was 0.403. The composite z-score in assay [8] is 0.939; in [9], -0.167; in assay [10], 0.242. The z-score in assay [4] is -0.62 (inactive).

Consider `COC(=O)[C@@]1(Cc2ccccc2)[C@H]2c3cc(C(=O)N4CCCC4)n(CCO)c3C[C@H]2CN1C(=O)c1ccccc1`, for which the composite z-score in assay [1] was determined as 0.346; in [2], 2.22; in [3], 1.5; in assay [5], 0.615; in assay [6], 0.343; in assay [7], 0.414. The composite z-score in assay [8] came to 1.14; in [9], 0.337; in assay [10], 0.305. In assay [4], the z-score was -1.88 (inactive).

For the molecule `COC(=O)C(CC#Cc1ccc2c(c1)[C@]1(C(=O)N2)[C@H](c2ccc(O)cc2)N2[C@H](c3ccccc3)[C@H](c3ccccc3)OC(=O)[C@H]2[C@@H]1C(=O)O)C(=O)OC`, the composite z-score was 1.26 in assay [1]; -0.114 in [2]; 0.374 in assay [3]; 0.159 in [5]; -0.375 in [6]; -0.297 in assay [7]. The composite z-score in assay [8] is 0.528; in assay [9], -0.217; in [10], 0.201. Also, the z-score in assay [4] is -0.226 (inactive).

Consider `CO[C@H]1O[C@H](CO)[C@@H](OC(=O)Nc2ccc(C(F)(F)F)cc2)[C@H](OC(=O)Nc2ccccc2)[C@H]1OC(=O)Nc1ccccc1`, for which the composite z-score in assay [1] amounted to 1.61; in [2], 0.995; in [3], 0.832; in assay [5], 1.33; in assay [6], 1.33; in [7], 0.375. In addition, the composite z-score in [8] is 1.2; in assay [9] it was 0.0148; in assay [10], 0.0729. Besides, the z-score in [4] is -0.624 (inactive).

On to `CC(C)C[C@@H]1NC(=O)[C@@H]2C[C@H](C(=O)NCc3ccc(F)cc3)[C@H](c3ccc(O)cc3)N2C1=O`, for which the composite z-score in [1] is 1.03; in [2], 0.0289; in assay [3], -0.0756; in [5] it was 0.807; in [6], 0.819; in assay [7], 0.116. Besides, the results for the composite z-score in assay [8], in [9] and in [10] were 0.111, 0.284 and -0.445, respectively. Also, the z-score in [4] was -0.295 (inactive).

Turning to `NC(=O)[C@@H]1[C@H]2C(=O)O[C@H](c3ccccc3)[C@H](c3ccccc3)N2[C@H](c2ccccc2OCCO)[C@@]12C(=O)Nc1ccc(C#CCCO)cc12`, the composite z-score in [1] was 1.03; in assay [2] it was -0.302; in assay [3], 0.54; in [5], -0.293; in [6], -0.802; in [7], -0.461. Besides, the values for the composite z-score in [8], in assay [9] and in assay [10] were 0.118, -0.647 and 0.233, respectively. In assay [4], the z-score is 0.305 (inactive).

Turning to `O=C1NC(=O)C2C1C=CC(C(O)CCc1ccccc1)N2Nc1ccccn1` (stereo not given), the composite z-score in assay [1] worked out at 0.539; in [2], 0.673; in [3] it was 0.778; in assay [5] it was 0.165; in [6], 0.44; in assay [7] it was 0.261. In addition, the figures for the composite z-score in assay [8], in [9] and in assay [10] were 0.155, 0.156 and 0.584, respectively. For the same molecule, the z-score in [4] is -0.735 (inactive).
